Experimental data from PubChem BioAssay (Tox21).
Where “and” joins values, the source holds several entries; their conditions need not be identical. Identical values can stand only once. Inconclusive results are not listed. A call without a number means that no potency is given here. A structure can be active in one record and inactive in another. Calls of active or inactive are those of the source. Unless noted, the call rests on the fitted dose curve.

What was measured:
[1] = qHTS assay to identify small molecule antagonists of the sonic hedgehog signaling (Shh) pathway (AID 1259369); further: nearly all actives have a fitted effect of over 45% in size; further: potency means the concentration at half of the fitted maximal effect
In short: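 Inhibition of Shh signalling is measured as reduced Gli1-response-element firefly luciferase output in an NIH/3T3-derived stable reporter clone stimulated with conditioned medium for 24hr.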

[2] = target: Estrogen receptor beta (Homo sapiens) (UniProt Q92731); experiment: qHTS assay to identify small molecule agonists of the estrogen receptor beta (ER-beta) signaling pathway (AID 1259377; active means well fitted activation curve with a large enough effect in the signal ratio in the repeat runs, not every such curve was filed as active; the % refers to the signal ratio)
Chain of Estrogen receptor beta (Homo sapiens) (Q92731 whole entry, looked up): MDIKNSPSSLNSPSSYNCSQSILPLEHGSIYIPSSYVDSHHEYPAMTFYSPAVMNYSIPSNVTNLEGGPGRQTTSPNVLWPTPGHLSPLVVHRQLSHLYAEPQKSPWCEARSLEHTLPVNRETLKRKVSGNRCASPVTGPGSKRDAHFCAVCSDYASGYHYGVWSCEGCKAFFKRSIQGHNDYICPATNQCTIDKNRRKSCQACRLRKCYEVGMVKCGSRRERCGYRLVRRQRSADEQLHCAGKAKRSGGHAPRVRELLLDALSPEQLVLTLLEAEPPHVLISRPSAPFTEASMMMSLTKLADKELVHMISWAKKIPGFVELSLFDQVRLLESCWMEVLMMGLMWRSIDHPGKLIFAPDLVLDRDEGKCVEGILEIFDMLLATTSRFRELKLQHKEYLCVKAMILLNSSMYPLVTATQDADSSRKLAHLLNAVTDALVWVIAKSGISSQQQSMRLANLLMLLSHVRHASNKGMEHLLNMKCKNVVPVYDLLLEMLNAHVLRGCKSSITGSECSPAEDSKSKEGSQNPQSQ
In short: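 Reporter cells (HEK293T, ER-beta-UAS-bla) receive compounds or DMSO after a 6 hr pre-incubation. They then incubate 16 hr at 37C/5% CO2, and fluorescence from LiveBLAzer B/G substrate is measured after 2 hours at room temperature.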

[3] = qHTS assay to identify small molecule agonists of the androgen receptor (AR) signaling pathway in the presence of an antagonist - cell viability counter screen (AID 1259379; active means well fitted curve in the direction sought with a large enough effect in the repeat runs; an effect the other way counts as inactive or inconclusive; further: nearly all actives have a fitted effect of over 25% in size; further: potency means the concentration at half of the fitted maximal effect)
In short: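 Fluorescence from CellTiter-Fluor, added after 15 hr and read 1 hr later, gave cell viability. Cells were MDA-kb2 exposed to compounds (15 concentrations) in the presence of 3.0uM nilutamide at 37C, 0% CO2.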

[4] = qHTS assay to identify small molecule agonists of the estrogen receptor beta (ER-beta) signaling pathway - cell viability counter screen (AID 1259380; active means well fitted curve in the direction sought with a large enough effect in the repeat runs; an effect the other way counts as inactive or inconclusive; further: nearly all actives have a fitted effect of over 30% in size; further: potency means the concentration at half of the fitted maximal effect)
In short: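 Same-well viability counter screen. Cells: ER-beta-UAS-bla HEK293T, plated 6 hr before compound, in 2% charcoal-stripped FBS. Compound exposure 16 hr, 37C; viability by CellTiter-Glo luminescence after 30 min at room temperature.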

[5] = qHTS assay to identify small molecule antagonists of the estrogen receptor beta (ER-beta) signaling pathway - cell viability counter screen (AID 1259382; active means well fitted curve in the direction sought with a large enough effect in the repeat runs; an effect the other way counts as inactive or inconclusive; further: nearly all actives have a fitted effect of over 55% in size; further: potency means the concentration at half of the fitted maximal effect)
In short: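 Following a 6 hr plating period, HEK293T cells carrying a UAS-driven beta-lactamase reporter under ER-beta control received compounds and 1nM E2 (final). After 16 hr at 37C and 2 hr substrate loading, CellTiter-Glo luminescence indicated viability.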

[6] = target: Estrogen receptor (Homo sapiens) (UniProt P03372); experiment: qHTS assay to identify small molecule agonists of the estrogen receptor alpha (ER-alpha) signaling pathway in the presence of an antagonist (AID 1259383); further: nearly all actives have a fitted effect of over 15% in size; further: potency means the concentration at half of the fitted maximal effect; on activation: top concentration of the series differs between compounds
Chain of Estrogen receptor (Homo sapiens) (P03372 whole entry, looked up): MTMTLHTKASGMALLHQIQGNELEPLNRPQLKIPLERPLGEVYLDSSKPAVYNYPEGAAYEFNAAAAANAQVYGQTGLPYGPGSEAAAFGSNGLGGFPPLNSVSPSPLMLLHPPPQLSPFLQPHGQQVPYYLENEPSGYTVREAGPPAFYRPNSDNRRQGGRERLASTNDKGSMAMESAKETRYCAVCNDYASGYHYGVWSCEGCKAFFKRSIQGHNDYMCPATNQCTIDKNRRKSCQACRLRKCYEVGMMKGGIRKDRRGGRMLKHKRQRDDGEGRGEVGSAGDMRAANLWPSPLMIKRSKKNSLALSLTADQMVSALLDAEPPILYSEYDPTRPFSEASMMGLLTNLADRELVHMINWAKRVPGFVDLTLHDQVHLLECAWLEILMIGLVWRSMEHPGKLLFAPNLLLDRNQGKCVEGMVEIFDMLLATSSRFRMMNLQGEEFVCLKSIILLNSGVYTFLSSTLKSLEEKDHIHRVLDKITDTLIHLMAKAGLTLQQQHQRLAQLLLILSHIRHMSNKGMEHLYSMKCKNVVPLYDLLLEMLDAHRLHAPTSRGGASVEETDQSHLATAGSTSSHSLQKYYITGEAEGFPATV
In short: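 Cells are hormone-deprived for 5 days (charcoal-stripped FBS, no phenol red), plated for 24hr, spiked with 10.0nM ICI-182,780, then dosed at 15 concentrations. After 22hr at 37C, ONE-Glo luminescence reports ERE-luciferase activity.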

[7] = target: Estrogen receptor beta (Homo sapiens) (UniProt Q92731); experiment: qHTS assay to identify small molecule antagonists of the estrogen receptor beta (ER-beta) signaling pathway (AID 1259378; active means well fitted inhibition curve with a large enough effect in the signal ratio in the repeat runs, not every such curve was filed as active; the % refers to the signal ratio; further: potency means the concentration at half of the fitted maximal effect)
In short: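 ER-beta-UAS-bla HEK293T cells in 2% charcoal-stripped FBS medium treated with compound plus 1nM final 17-beta-estradiol for 16 hr at 37C. Beta-lactamase reporter read by FRET substrate fluorescence after 2 hours at room temperature.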

[8] = target: Thyrotropin receptor (Homo sapiens) (UniProt P16473); experiment: qHTS assay to identify small molecule antagonists of the thyroid stimulating hormone receptor (TSHR) signaling pathway (AID 1259385); further: nearly all actives have a fitted effect of over 20% in size; further: potency means the concentration at half of the fitted maximal effect
Chain of Thyrotropin receptor (Homo sapiens) (P16473 whole entry, looked up): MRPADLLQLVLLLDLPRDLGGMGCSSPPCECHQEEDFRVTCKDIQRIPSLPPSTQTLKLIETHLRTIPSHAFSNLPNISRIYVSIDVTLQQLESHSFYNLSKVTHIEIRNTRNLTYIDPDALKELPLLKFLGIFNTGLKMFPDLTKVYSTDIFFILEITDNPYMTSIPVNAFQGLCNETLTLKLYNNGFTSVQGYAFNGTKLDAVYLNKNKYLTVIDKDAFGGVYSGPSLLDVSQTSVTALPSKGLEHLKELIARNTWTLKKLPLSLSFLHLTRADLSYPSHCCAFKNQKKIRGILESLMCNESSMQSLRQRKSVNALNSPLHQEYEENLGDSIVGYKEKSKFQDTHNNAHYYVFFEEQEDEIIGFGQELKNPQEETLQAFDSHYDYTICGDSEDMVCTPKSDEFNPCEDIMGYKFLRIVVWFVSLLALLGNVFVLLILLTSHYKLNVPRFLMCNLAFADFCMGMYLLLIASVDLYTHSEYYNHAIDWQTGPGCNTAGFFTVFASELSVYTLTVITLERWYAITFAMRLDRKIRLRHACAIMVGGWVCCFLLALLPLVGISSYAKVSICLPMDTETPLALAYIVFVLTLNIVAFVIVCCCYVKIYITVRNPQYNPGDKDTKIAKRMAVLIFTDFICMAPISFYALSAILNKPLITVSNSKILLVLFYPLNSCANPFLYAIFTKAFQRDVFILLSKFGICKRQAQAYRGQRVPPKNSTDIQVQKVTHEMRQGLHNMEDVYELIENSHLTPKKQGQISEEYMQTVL
In short: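 TSHR-HEK293 cells (800/well) plated 18 h, then compounds with Ro20-1724 and TSH at 1.5 ng/mL final, 30 min at room temperature. cAMP quantified by HTRF (cAMP-d2/anti-cAMP-cryptate, 1 h); 15 concentrations in triplicate.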

[9] = target: Androgen receptor (Homo sapiens) (UniProt P10275); experiment: qHTS assay to identify small molecule agonists of the androgen receptor (AR) signaling pathway in the presence of an antagonist (AID 1259381); further: nearly all actives have a fitted effect of over 15% in size
Chain of Androgen receptor (Homo sapiens) (P10275 whole entry, looked up): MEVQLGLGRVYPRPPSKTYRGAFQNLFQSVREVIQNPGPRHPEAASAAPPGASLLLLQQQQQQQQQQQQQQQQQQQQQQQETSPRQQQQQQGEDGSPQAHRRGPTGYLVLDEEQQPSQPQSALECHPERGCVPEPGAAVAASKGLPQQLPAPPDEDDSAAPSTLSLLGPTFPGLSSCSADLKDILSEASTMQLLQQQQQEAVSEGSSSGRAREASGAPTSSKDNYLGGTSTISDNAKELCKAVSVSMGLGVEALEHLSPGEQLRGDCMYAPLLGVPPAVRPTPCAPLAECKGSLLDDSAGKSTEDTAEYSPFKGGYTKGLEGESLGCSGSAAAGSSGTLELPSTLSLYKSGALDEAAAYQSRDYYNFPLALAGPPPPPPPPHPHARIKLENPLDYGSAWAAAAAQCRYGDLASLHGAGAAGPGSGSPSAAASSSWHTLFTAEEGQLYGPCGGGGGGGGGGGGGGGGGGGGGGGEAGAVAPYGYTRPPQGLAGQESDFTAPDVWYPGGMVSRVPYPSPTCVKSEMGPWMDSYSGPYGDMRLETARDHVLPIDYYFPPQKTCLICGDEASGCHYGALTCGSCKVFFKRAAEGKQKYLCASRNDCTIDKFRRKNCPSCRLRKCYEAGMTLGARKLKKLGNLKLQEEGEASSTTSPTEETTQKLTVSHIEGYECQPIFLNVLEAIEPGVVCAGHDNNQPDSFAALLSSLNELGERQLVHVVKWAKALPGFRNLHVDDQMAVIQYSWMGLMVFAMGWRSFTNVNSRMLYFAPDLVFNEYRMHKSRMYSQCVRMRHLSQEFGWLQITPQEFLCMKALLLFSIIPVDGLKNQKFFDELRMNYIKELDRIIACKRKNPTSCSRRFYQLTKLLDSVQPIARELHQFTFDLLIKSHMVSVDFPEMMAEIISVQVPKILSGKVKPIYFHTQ
In short: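 Cells are MDA-kb2 (human breast carcinoma, MMTV-luc, AR/GR responsive). Nilutamide is present at 3.0uM final throughout; compounds are added at 15 concentrations and incubated 16hr at 37C before ONE-Glo luminescence detection.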

[10] = qHTS assay to identify small molecule agonists or antagonists of the thyroid stimulating hormone receptor (TSHR) signaling pathway - wild type cell line counter screen (AID 1259384); further: potency means the concentration at half of the fitted maximal effect
In short: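 Wild-type Hek293 cells, 800/well, 18 h at 37C, then compound with Ro20-1724 for 30 min RT. cAMP by HTRF (cAMP-d2/anti-cAMP cryptate), 1 h RT, fluorescence read. 15 concentrations, triplicates.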

Compound	Potency [1]	outcome [2]	Potency [3]	Potency [4]	Potency [5]	Potency [6]	Potency [7]	Potency [8]	Potency [9]	Potency [10]
CCCCC(CC)COC(=O)CC(C(=O)OCC(CC)CCCC)S(=O)(=O)O (centres undefined)	inactive	inactive	inactive	26.3 µM (active) and 30.6 µM (active)	29.5 µM (active) and 27.3 µM (active)	inactive	–	–	–	–
O=c1n(CC2CO2)c(=O)n(CC2CO2)c(=O)n1CC1CO1 (centres undefined)	963 nM (active) and 3.06 µM (active)	inactive	–	inactive	inactive	inactive	inactive	inactive	–	–
CCN(CC)C(=S)SSC(=S)N(CC)CC	217 nM (active) and 7.9 nM (active) and 1.33 µM (active)	inactive	inactive	222 nM (active) and 133 nM (active)	–	inactive	–	inactive	inactive	inactive
N[C@@H]1CONC1=O	inactive	inactive	inactive	inactive	inactive	–	inactive	inactive	–	–
O=C(Cl)c1cccc(C(=O)Cl)c1	inactive	inactive	inactive	inactive	inactive	–	inactive	inactive	–	–
COC(c1ccccc1)(c1ccccc1)[C@H](Oc1nc(C)cc(C)n1)C(=O)O	inactive	inactive	inactive	–	inactive	–	inactive	inactive	–	inactive
C=CC(=O)OCCCCCCOC(=O)C=C	19.6 µM (active) and 19.3 µM (active)	inactive	–	24.3 µM (active)	inactive	inactive	54.5 µM (active)	inactive	inactive	inactive
Cc1cc(C(C)(C)C)c(O)c(C(C)(C)C)c1	inactive	inactive	inactive	inactive	inactive	–	inactive	inactive	–	inactive
Cc1ccnc2c1NC(=O)c1cccnc1N2C1CC1	inactive	inactive	inactive	inactive	inactive	–	inactive	inactive	–	inactive
C/C=C/c1ccc(OCC)c(O)c1	inactive	inactive	inactive	inactive	inactive	–	inactive	inactive	–	inactive
C[N+]1([O-])CCOCC1	inactive	inactive	inactive	inactive	inactive	–	inactive	inactive	–	inactive
CCC(CO)(CO)COCC(CC)(CO)CO	inactive	inactive	inactive	inactive	inactive	–	inactive	inactive	–	inactive
CC(C)CCCCCCc1ccc(O)cc1	24.8 µM (active) and inactive	inactive	27.8 µM (active) and inactive	3.92 µM (active) and 61.1 µM (active)	5.54 µM (active) and inactive	15.6 µM (active) and 27.3 µM (active)	–	–	–	–
CCCOC(=O)c1cc(O)c(O)c(O)c1	12.1 µM (active)	inactive	inactive	inactive	inactive	inactive	–	inactive	–	–
Cc1scc2c1N(C(=O)CN1CCN(C)CC1)c1ccccc1NC2=O	inactive	inactive	inactive	inactive	inactive	inactive	inactive	inactive	–	–
O=C1Nc2ccccc2C1(c1ccc(O)cc1)c1ccc(O)cc1	34.4 µM (active)	inactive	–	inactive	inactive	inactive	27.3 µM (active) and 18.8 µM (active)	inactive	–	inactive
CNCCC(Oc1ccc(C(F)(F)F)cc1)c1ccccc1 (centres undefined)	15.2 µM (active)	inactive	53.8 µM (active) and 26.6 µM (active)	26.9 µM (active) and 13.3 µM (active)	24 µM (active) and 11.9 µM (active)	–	–	67.7 µM (active) and inactive	–	inactive
CCOC(=O)C(C)C(C)=O (centres undefined)	inactive	inactive	inactive	inactive	inactive	–	inactive	inactive	–	–
CCn1c2ccccc2c2cc(N)ccc21	15.2 µM (active) and inactive	inactive	–	17.1 µM (active) and 15.4 µM (active)	inactive	inactive	inactive	inactive	–	inactive
c1ccc2n[nH]nc2c1	inactive	inactive	inactive	inactive	inactive	–	inactive	inactive	–	inactive
CC(C)CCOC(=O)c1ccc(N(C)C)cc1	inactive	inactive	inactive	inactive	inactive	2.98 µM (active)	–	–	–	–
C=CS(=O)(=O)O	inactive	inactive	inactive	inactive	inactive	inactive	inactive	inactive	–	–
Cc1occc(=O)c1OC(=O)C(C)C	inactive	inactive	inactive	inactive	inactive	–	–	inactive	–	–
CCCCCCCCCCCCc1ccccc1O	67.7 µM (active) and 34.4 µM (active)	–	61.1 µM (active)	30.2 µM (active) and 27.3 µM (active)	47.9 µM (active) and 43.3 µM (active)	–	1.35 µM (active)	–	inactive	–

Compound	Potency [1]	outcome [2]	Potency [3]	Potency [4]	Potency [5]	Potency [6]	Potency [7]	Potency [8]	Potency [9]	Potency [10]
Oc1c(Cl)cc(Cl)c(Cl)c1Cc1c(O)c(Cl)cc(Cl)c1Cl	1.93 µM (active) and 1.54 µM (active)	inactive	8.61 µM (active) and 9.69 µM (active) and 9.44 µM (active)	60.9 µM (active) and 30.6 µM (active)	48.4 µM (active) and 34.4 µM (active) and inactive	–	–	inactive	inactive	inactive
CCCCCCC(O)CCCCCCCCCCC(=O)O (centres undefined)	27.4 µM (active)	inactive	inactive	inactive and 48.6 µM (active)	inactive and 30.6 µM (active)	–	inactive	inactive	–	inactive
C=C(C)C1CC=C(C)C(OC(C)=O)C1 (centres undefined)	inactive	inactive	inactive	inactive	inactive	inactive	inactive	inactive	–	–
Nc1cc(Cl)c(-c2cc(Cl)c(N)cc2Cl)cc1Cl	1.09 µM (active) and 864 nM (active)	–	54.4 µM (active) and 48.6 µM (active)	21.7 µM (active) and 24.3 µM (active)	17.2 µM (active) and 27.3 µM (active)	inactive	8.63 µM (active)	–	inactive	inactive
COC(=O)/C=C/c1ccccc1	inactive and 21.7 µM (active)	inactive	inactive	inactive	inactive	inactive	inactive	inactive	–	–
CC(=O)OCCOCCOCCOC(C)=O	inactive	inactive	inactive	inactive	inactive	inactive	inactive	inactive	–	–
CC(=O)OCC1=C(C(=O)O)N2C(=O)[C@@H](NC(=O)Cc3cccs3)[C@H]2SC1	inactive	inactive	inactive	inactive	inactive	–	inactive	inactive	–	inactive
CCC(=O)/C=C/C1C(C)=CCCC1(C)C (centres undefined)	inactive	inactive	inactive	inactive	inactive	–	inactive	inactive	–	inactive
O=C(O)CCc1ccccc1	inactive	inactive	inactive	inactive	inactive	–	inactive	inactive	–	inactive
Cc1cc(OCCOCC[N+](C)(C)Cc2ccccc2)ccc1C(C)(C)CC(C)(C)C	10.8 µM (active) and 6.68 µM (active)	inactive	54.2 µM (active) and 29.8 µM (active)	27.1 µM (active) and 13.3 µM (active)	21.6 µM (active) and 13.3 µM (active)	inactive	–	inactive	inactive	–
CC(C)(C)NCC(O)c1cc(O)cc(O)c1 (centres undefined)	inactive	–	inactive	inactive	inactive	–	–	inactive	–	2.03 µM (active)
CN(C)c1ccc(C(=C2C=CC(=[N+](C)C)C=C2)c2ccccc2)cc1	172 nM (active) and 376 nM (active) and 237 nM (active)	–	3.86 µM (active) and 3.35 µM (active) and 2.66 µM (active)	5.31 µM (active) [middle of 4 runs]	7.5 µM (active) [middle of 4 runs]	–	–	29.8 µM (active) and inactive	–	inactive
CC(=O)CC(=O)Nc1ccc2[nH]c(=O)[nH]c2c1	inactive	–	inactive	inactive	inactive	inactive	–	inactive	–	inactive
CCCC(=O)c1ccccc1	inactive	–	inactive	inactive	inactive	–	–	inactive	inactive	inactive
O=C(O)CP(=O)(O)O	inactive	–	inactive	inactive	inactive	inactive	–	inactive	–	–
CC(=O)CC(C)=O	inactive	–	inactive	inactive	inactive	inactive	–	inactive	–	inactive
CC(C)(C)NC(=O)[C@@H]1CN(Cc2cccnc2)CCN1C[C@@H](O)C[C@@H](Cc1ccccc1)C(=O)N[C@H]1c2ccccc2C[C@H]1O	inactive	–	inactive	inactive	inactive	–	–	–	–	–
CCCNC(C)C(=O)Nc1ccccc1C (centres undefined)	inactive	–	inactive	inactive	inactive	inactive	–	inactive	–	–
CCN(CC)CCOc1ccc(/C(=C(\Cl)c2ccccc2)c2ccccc2)cc1	17.6 µM (active)	–	44.2 µM (active) and 29.8 µM (active)	49.6 µM (active) and 29.8 µM (active)	44.2 µM (active) and 29.8 µM (active)	–	0.266 µM (active)	29.8 µM (active)	inactive	inactive
Nc1nc2ccccc2[nH]1	inactive	–	inactive	inactive	inactive	inactive	–	inactive	–	inactive
NCCCCCC(=O)O	inactive	–	inactive	inactive	inactive	inactive	–	inactive	–	inactive
O=C(O)c1cccc(C(=O)O)c1	inactive	–	inactive	inactive	inactive	inactive	–	inactive	–	inactive
O=C(OCc1ccccc1)c1ccc(O)cc1	43.3 µM (active) and inactive	–	inactive	inactive	inactive	30.6 µM (active) and 29.8 µM (active)	19.3 µM (active)	inactive	–	inactive
CC(=O)O[C@]1(C(C)=O)CC[C@H]2[C@@H]3C[C@H](C)C4=CC(=O)CC[C@]4(C)[C@H]3CC[C@@]21C	19.3 µM (active)	–	inactive	inactive	inactive	inactive	–	inactive	–	inactive
